Source: PubChem BioAssay AID1457 (National Center for Advancing Translational Sciences (NCATS), 2008)
The whole screen tested about 210,000 compounds, of which about 730 (0.35%) were called active. Another 1% or so got no clear call; they are omitted. Only a selection was taken, and actives are over-represented in it overall. Values without a mark were called inactive. Calls follow the shape of the dose curve; as a rule, active = well fitted inhibition curve with a large enough effect; inconclusive = small, poorly fitted or top-dose-only effect; inactive = no such curve, though single readings can be large or run the other way.

Assay: qHTS Assay for Identifying the Cell-Membrane Permeable IMPase Inhibitors: Potentiation with Lithium;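 also: IP1 builds up when IMPase is blocked and the TR-FRET signal falls; nearly all actives have a fitted effect of over 50% in size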;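 as to activity, negative = IMPase inhibition: plate controls were basal vehicle for no effect and high inhibitor control for full effect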
Conditions: CHO-M1 cells, IP1 TR-FRET (IP-One), carbachol + lithium; series mostly up to 59.4 µM; activity, negative = IMPase inhibition: at the top concentration
Outline: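 Readout is a homogeneous TR-FRET IP1 immunoassay (Ex 320, Em 665 and 620), where raised cytosolic IP1 lowers signal. Cells were CHO-M1 treated 30 min at 37C with test compounds plus a little lithium; AC50 values came from Hill-equation fitting.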
Potency is read from the fitted curve at half-maximal effect.

Row | Structure (SMILES) | activity, negative = IMPase inhibition | Potency
1 | CC(=O)Nc1cc2ccc(OC(C)=O)cc2oc1=O |  | 8.91 µM (active)
2 | Cc1sc2ncnc(Sc3nc4ccccc4s3)c2c1C |  | 14.1 µM (active)
3 | O=C(Oc1ccccc1)Oc1ccc2c(c1)oc(=O)c1ccccc12 |  | 10 µM (active)
4 | C=CCN1c2ccccc2[C@]23C[C@@H](C(=O)OC)N(S(=O)(=O)c4ccc([N+](=O)[O-])cc4)C2=NC(C(=O)OC)=C(C(=O)OC)[C@H]13 | 8.65% | 
5 | COC(=O)C1=C(C(=O)OC)[C@@H]2N(C)c3ccccc3[C@@]23C[C@@H](C(=O)OC)N(S(=O)(=O)c2cccs2)C3=N1 | 8.96% | 
6 | CCCCCCCC1=Cc2ccc(F)cc2C(C(C(=O)OC)C(=O)OC)N1C(=O)OC (stereo not drawn) |  | inactive
7 | Cc1cc(C)c(C#N)c(SCC(=O)Nc2ccccc2)n1 | -12.8% | 
8 | O=C(O)COc1ccc(-c2nccc(-c3cccs3)n2)cc1 |  | 10 µM (active)
9 | CC(=O)c1cc(NC(=O)c2ccccc2)c(=O)oc1/C=C/N(C)C | 17.6% [at 38.3 µM] | 
10 | C=CC1=C2C=C(C3CC3)N(C(CO)CO)C=C2C(=O)C(C)(OC(=O)c2ccco2)C1=O (stereo not drawn) | 3.61% | 
11 | CCc1ccc(NC2Nc3cc(C)nn3S2)cc1 (stereo not drawn) | -0.821% | 
12 | C[C@H]1Cc2c(-c3ccccc3)nc3c(c2CO1)CN(S(=O)(=O)c1ccc(Cl)c2nonc12)CC3 | 7.59% | 
13 | Cc1ccccc1OC/C(O)=C(\C#N)c1nc2ccccc2[nH]1 |  | 12.6 µM (active)
14 | NCCC(=O)c1ccccc1N | -1.61% | 
15 | CC(C)C1=CC2=CC[C@H]3[C@](C)(C(=O)O)CCC[C@]3(C)C2CC1 (stereo partly drawn) | 16% | 
16 | CC(O)[C@@H](N)C(=O)O (stereo partly drawn) | 12% | 
17 | OC[C@H]1O[C@@H](n2cnc3c(N[C@H]4CC5CCC4C5)ncnc32)[C@H](O)[C@@H]1O (stereo partly drawn) | -8.88% | 
18 | CCCCC/C=C\C/C=C\C/C=C\CCCCC(=O)NCC(=O)O | 4.54% | 
19 | COc1cccc(-n2c(=S)[nH]c3c(oc4ccccc43)c2=O)c1 |  | 12.6 µM (active)
20 | CCN1C(=O)N[C@@H](c2ccccc2)[C@H](C(C)=O)[C@H]1C | 10.4% | 
21 | CCOC(=O)c1ccc(NC2Nc3cc(C)nn3S2)cc1 (stereo not drawn) |  | 10 µM (active)
22 | CCCC(=O)n1nc(-c2ccccc2)nc1N | 1.74% | 
23 | O=C1OCCN1C(=O)[C@H]1[C@H](c2ccc(F)cc2)C(c2ccccc2)=NN1c1ccc(Br)cc1 | 0.301% | 
24 | N#Cc1cccc(CS(=O)(=O)c2nnnn2-c2cc(C(F)(F)F)cc(C(F)(F)F)c2)c1 | 20.7% | 
25 | COc1ccc(CC(=O)Nc2ccc(C(=O)NC(C)(C)C)cc2)cc1 | -3.58% | 
26 | COc1ccc(/C=C2\NC(=O)[C@@H]3Cc4ccccc4CN3C2=O)cc1 | 12.7% | 

Row | Structure (SMILES) | activity, negative = IMPase inhibition | Potency
27 | COC(=O)C/C=C/[C@@H](C)[C@H](NC(=O)OCC(Cl)(Cl)Cl)c1ccccc1 | 3.99% | 
28 | Cc1nonc1NC(=O)CSc1nc2ccccc2cc1C#N | -6.66% | 
29 | CC(C)=CCN1CCC2(CCc3ccccc32)CC1 | -23.8% | 
30 | CCCCC/C=C\C/C=C\CCCCCCCCCC(N)=O | 4.61% | 
31 | CC(C)C[C@H](NC(=O)[C@H](O)[C@H](N)Cc1ccccc1)C(=O)O | -2.42% | 
32 | C=C(C)C(=O)c1ccc(F)cc1 | 17.7% | 
33 | C[C@H]1Cc2c(-c3ccccc3)nc3c(c2CO1)CN(C(=O)C1CC1)CC3 | 11.8% | 
34 | C[C@@H]1C(c2ccc(F)cc2)=NN(c2ccc(Br)cc2)[C@H]1C(=O)N1CCOC1=O | 0.815% | 
35 | COCc1cc(C)nc(Nc2cc(C)ccc2C)c1C#N | 2.06% [at 38.3 µM] | 
36 | C=CCN1C=C2C(=O)C(C)(OC(=O)CCc3ccccc3)C(=O)C=C2C=C1c1ccc(C#N)cc1 (stereo not drawn) | -2.86% | 
37 | CC(C)(Oc1ccc(C2CC2(Cl)Cl)cc1)C(=O)O (stereo not drawn) | 8.64% | 
38 | O=c1c(O)c(Br)ccc2c(Br)c(O)c(O)c(O)c12 | 38.1% | 
39 | CC(=O)c1sc(N/N=C\c2ccc(C)cc2)nc1C | 5.69% | 
40 | CC/C=C\C/C=C\C/C=C\C/C=C\C/C=C\C/C=C\CCC(=O)NC(C)C(=O)O (stereo not drawn) | 18% | 
41 | Cc1nc(SCC(=O)Nc2cc(C)on2)c2c3c(sc2n1)CCCC3 |  | 10 µM (active)
42 | O=C(Nc1ccnc(-c2ccncc2)n1)c1cccs1 | 5.99% | 
43 | CC1=C2[C@@H](O)[C@H]([C@@H](C)C(=O)NCCC(C)C)CC[C@@]2(C)C=CC1=O | 2.85% | 
44 | COC(=O)C(C(=O)OC)[C@@H](NC=O)c1ccccc1 | 8.25% | 
45 | NC(=O)COc1ccc2c3c(c(=O)oc2c1)CCCCC3 | 17.5% [at 38.3 µM] | 
46 | CCCCC[C@H](O)/C=C/[C@@H]1[C@@H](CC(=O)CCC(=O)O)[C@@H](O)C[C@H]1O | 17.9% | 
47 | CC1(C)O[C@@H]2C[C@@H]3[C@H]4C[C@@H](F)C5=CC(=O)C=C[C@]5(C)[C@@]4(F)[C@@H](O)C[C@]3(C)[C@]2(C(=O)CO)O1 | 0.557% | 
48 | CC/C=C\C/C=C\C/C=C\C/C=C\C/C=C\C/C=C\CCC(=O)NCCc1ccc(O)c(O)c1 | 14.2% | 
49 | C#CCCOC(=O)N1C2=NC(C(=O)OC)=C(C(=O)OC)[C@@H]3N(C)c4ccc(OC)cc4[C@]23C[C@H]1C(=O)OC | -1.69% | 
50 | O=C1c2cccc3cccc(c23)C(=O)N1CCCCCc1n[nH]c(=S)o1 | -2.87% | 
51 | O=C(COC(=O)c1cccc(Br)c1)Nc1cccc2c1C(=O)c1ccccc1C2=O |  | 11.2 µM (active)
52 | COc1ccc(-c2nc(-c3ccccc3)oc2Nc2ccc3ccccc3c2)cc1 | 19.9% | 

Row | Structure (SMILES) | activity, negative = IMPase inhibition | Potency
53 | COc1ccc(-c2nc3c(c4c2C[C@H](c2ccccc2)OC4)CN(C(=O)c2cccnc2)CC3)c(C)c1 | 2.33% | 
54 | CC(C)(C)OC(=O)NCCCCC1=CC2=CC(=O)C(C)(OC(=O)c3cccs3)C(=O)C2=CO1 (stereo not drawn) | 18.1% | 
55 | CCCCC/C=C\C[C@H](O)/C=C/C=C/C=C/[C@@H](O)CCCC(=O)O | 12.9% | 
56 | O=C1OCCN1C(=O)[C@H]1[C@H](c2ccc(Cl)cc2)C(c2cccc(Cl)c2)=NN1c1ccc(Br)cc1 | -6.47% | 
57 | COc1cc(OC)c2c(c1)OC(=O)CC2c1cc(OC)c(OC)c(OC)c1 (stereo not drawn) | 23.6% | 
58 | COCc1cc(C)nc(SCC(=O)Nc2cccc(C)c2)c1C#N |  | 22.4 µM (active)
59 | CNc1nccc(-c2ccc(Cl)cc2)c1C#N | -2.1% | 
60 | COc1ccc(-c2nc3c(c4c2C[C@H](c2ccccc2)OC4)CN(C(=O)C2CC2)CC3)c(C)c1 | 2.22% | 
61 | Cc1csc(-c2coc3cc(O[C@@H]4O[C@H](CO)[C@@H](O)[C@@H](O)[C@H]4O)ccc3c2=O)n1 | 7.9% | 
62 | C=CCNC(=O)CSc1nc2sc(C)c(C)c2c(=O)[nH]1 | 1.14% | 
63 | O=C(Nc1ccc(Sc2ccc(Br)cc2)cc1)c1ccco1 | 6.53% [at 38.3 µM] | 
64 | COc1ccc(-c2c(C)cc3oc(=O)cc(-c4ccccc4)c3c2C)cc1OC | 16.6% | 
65 | C=CCN(CC=C)S(=O)(=O)c1ccc(C(=O)Nc2sc3c(c2C(N)=O)CCCCC3)cc1 |  | 10 µM (active)
66 | COC(C)C(C(=O)OCC1=CCN2CC[C@H](O)[C@@H]12)C(C)C (stereo partly drawn) | 29.6% | 
67 | C=C(C(C)=O)C(O)c1cccs1 (stereo not drawn) | -3.84% | 
68 | N#Cc1ccccc1NC(=O)c1cccc(COc2ccc(Cl)cc2Cl)c1 |  | 8.91 µM (active)
69 | COC(=O)N1C(/C=C/C=C/c2ccc(OC)cc2)=Cc2ccccc2C1CC(C)=O (stereo not drawn) | 5.89% | 
70 | N#C/C(=C(/O)COC(=O)COc1ccc(Cl)cc1)c1nc2ccccc2[nH]1 | 5.54% | 
71 | COCCN1C=C2C(=O)C(C)(OC(=O)C3CCCC3)C(=O)C=C2C=C1c1ccsc1 (stereo not drawn) | 0.622% | 
72 | O=C(CSc1nc2c(cnn2-c2ccc(F)cc2)c(=O)[nH]1)N1CCCCCC1 | 1.02% | 
73 | CC(=O)OC1C([N+]2(C)CCCCC2)C[C@H]2C3CC[C@H]4C[C@H](OC(C)=O)C([N+]5(C)CCCCC5)CC4(C)C3CCC12C (stereo partly drawn) | 27.8% | 
74 | Cc1cccc([C@H]2[C@@H]3C=CC[C@@H](C)[C@@H]3C(=O)N2Cc2ccccc2)c1 | 6.4% | 
75 | Cc1cc2oc(=O)cc(-c3ccccc3)c2c(C)c1-c1ccc(OC(F)(F)F)cc1 | 13.7% | 
76 | COCOc1cc(OC)ccc1C(=O)/C=C/c1ccc([N+](=O)[O-])cc1 | -13.9% | 
77 | CC(=O)c1sc2nc(SCC(=O)N3CCCCC3)[nH]c(=O)c2c1C |  | 11.2 µM (active)
78 | Nc1nc2c(ncn2[C@@H]2O[C@H](COP(=O)(O)OP(=O)(O)OP(=O)(O)O)[C@@H](O)C2O)c(=O)[nH]1 (stereo partly drawn) | -0.194% | 
